Results from PubChem BioAssay.
The source made the active and inactive calls. Unless noted, no rule for the calls is given here.

Columns and labels:
[1] = compounds binding Alexa647 anti-His antibody – biochemical, small-molecule microarray, 635 nm fluorescence, artefact control for SMM control protein annotation, primary screen (AID 1128); details: higher = more signal;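 also: score merges feature fluorescence with signal-to-noise for each printed compound spot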
[2] = test system: Human papillomavirus type 1a E7 protein (residues 1-88); experiment: HPV1a E7 small-molecule binders, primary screen, biochemical, small-molecule microarray, residues 1-88, 635 nm (AID 1129); details: small-molecule microarray binding, fluorescence 635 nm; higher = more signal
[3] = molecular target: Focal adhesion kinase 1 (Homo sapiens) (UniProt Q05397); experiment: PTK2 protein binding on printed compound slides – biochemical, small-molecule microarray, 635/667 nm fluorescence, BSA, DTT, primary screen (AID 1130); details: 635 nm fluorescence, higher = more signal;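 also: composite of spot emission at 667 nm and signal to noise over triplicate slides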
[4] = test system: Fibrinogen (Alexa647-labelled); experiment: Alexa647-fibrinogen binding to printed small molecules – biochemical, small-molecule microarray, 635/667 nm fluorescence, artefact control for SMM control-protein annotation, profiling panel (AID 1131); details: fibrinogen-A647 binding fluorescence, higher = more signal;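 also: z-score merges 667 nm fluorescence with per-spot signal-to-noise over triplicate slides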
[5] = molecular target: Follistatin (Homo sapiens) (UniProt P19883); experiment: FST protein binding to printed compounds – biochemical, small-molecule microarray, 635/667 nm fluorescence, primary screen (AID 1132); details: 635 nm fluorescence, higher = more signal
[6] = molecular target: Fibroblast growth factor 2 (Homo sapiens) (UniProt P09038); experiment: basic fibroblast growth factor binding to printed compounds – biochemical, small-molecule microarray, 635/667 nm fluorescence, primary screen (AID 1133); details: FGF2, fluorescence 635/667, higher = more signal
[7] = JC-1 mitochondrial potential readout, lung cancer cells – cell-based, A549, JC-1 fluorescence, basal, 24 h, 100 nL, profiling panel (AID 1138); details: higher = more signal;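 also: A549 lung adenocarcinoma cells under basal conditions with no added stimulus; test concentration not given here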
[8] = test system: Lefty1; experiment: Lefty1 protein binding to printed compounds – biochemical, small-molecule microarray, 635/667 nm fluorescence, primary screen (AID 1139); details: fluorescence 635/667, higher = more signal
[9] = test system: wheat germ agglutinin (Triticum aestivum), Alexa647-labelled; experiment: Alexa647-WGA lectin binding to printed small molecules – biochemical, small-molecule microarray, 635/667 nm fluorescence, artefact control for SMM control-protein annotation, profiling panel (AID 1140); details: WGA-A647 binding, 635 nm fluorescence, higher = more signal;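 also: score merges 667 nm feature emission with signal to noise over triplicate slides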
[10] = molecular target: Luciferin 4-monooxygenase (Photinus pyralis) (UniProt P08659); experiment: inhibition of purified Photinus pyralis luciferase – biochemical, luminescence, purified enzyme, 2006 set, primary screen (AID 1141); details: purified firefly luciferase, SteadyGlo luminescence, 30 min; higher = more signal, called active from +8 up or from −8 down;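 also: cell-free assay with purified firefly luciferase at 100 ng per well in PBS; test concentration not given here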
[11] = test system: Wnt5a (protein binding on small-molecule microarray); experiment: small molecules binding Wnt5a protein – biophysical, small-molecule microarray, 635/667 nm fluorescence, primary screen (AID 1142); details: 635 nm fluorescence, higher = more signal;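 also: fluorescence read at 667 nm with signal to noise per printed feature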
[12] = ATP-based viability of Huh7 replicon cells – cell-based, CellTiter-Glo luminescence, basal, 48 h, cytotoxicity control for HCV replication inhibitor project, primary screen (AID 1143); details: higher = more signal, called active from +8 up or from −8 down;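 also: Huh7 hepatoma cells carrying a hepatitis C replication reporter with no stimulus; test concentration not given here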
[13] = Pseudomonas biofilm growth suppression – PAO1 strain, BacTiter-Glo luminescence, LB-PBS, primary screen (AID 1144); details: P. aeruginosa PAO1 biofilm, 12 h, higher = more signal
[14] = basal CRE-LacZ reporter activity in PC12 – cell-based, unstimulated, primary screen (AID 1145); details: no forskolin, luminescence, 4.5 h, higher = more signal, called active from +8 up or from −8 down
[15] = forskolin-driven CRE-LacZ activity in PC12 – cell-based, CRE-LacZ reporter, forskolin-stimulated, primary screen (AID 1146); details: luminescence, 4.5 h, higher = more signal, called active from +8 up or from −8 down;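 also: PC12 cells with 6xCRE LacZ reporter stimulated by forskolin 10 µM; beta-galactosidase reporter signal reflecting CREB driven transcription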
[16] = molecular target: Streptavidin (Streptomyces avidinii) (UniProt P22629); experiment: compounds binding control protein streptavidin – biophysical, small-molecule microarray, 635/667 nm fluorescence, artefact control for SMM compound annotation, primary screen (AID 1147); details: higher = more signal;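 also: signal reflects streptavidin binding to arrayed compounds as a control protein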
[17] = probe aInhba binding on compound microarray – biochemical, small-molecule microarray, 635/667 nm fluorescence, primary screen (AID 1148); details: higher = more signal;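 also: score merges 667nm spot fluorescence with signal-to-noise for antibody binding to printed compounds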
[18] = molecular target: Torsin-1A (Homo sapiens) (UniProt O14656); experiment: TOR1A wild-type binding on microarray – cell lysate, small-molecule microarray, lysate, 635/667 nm, primary screen (AID 1149); details: COS7 hTOR1A-WT lysate, 635 nm fluorescence, higher = more signal
[19] = molecular target: Torsin-1A (Homo sapiens) (UniProt O14656); experiment: torsin A mutant lysate binding on microarrays – cell lysate, small-molecule microarray, COS7 lysate, 635/667 nm fluorescence, primary screen (AID 1150); details: COS7 hTOR1A mutant lysate, 635 nm fluorescence, higher = more signal;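 also: score pools 667 nm emission and signal to noise measuring lysate protein binding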
[20] = test system: Sonic hedgehog protein (Shh); experiment: Sonic hedgehog microarray binding compounds – biochemical, small-molecule microarray, 635/667 nm fluorescence, primary screen (AID 1151); details: 635 nm fluorescence, higher = more signal;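 also: Shh protein binding to compounds spotted on small-molecule microarray slides; score combines spot fluorescence intensity with signal-to-noise across triplicate slides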

Fibroblast growth factor 2 (Homo sapiens), sequence (P09038 whole entry, looked up): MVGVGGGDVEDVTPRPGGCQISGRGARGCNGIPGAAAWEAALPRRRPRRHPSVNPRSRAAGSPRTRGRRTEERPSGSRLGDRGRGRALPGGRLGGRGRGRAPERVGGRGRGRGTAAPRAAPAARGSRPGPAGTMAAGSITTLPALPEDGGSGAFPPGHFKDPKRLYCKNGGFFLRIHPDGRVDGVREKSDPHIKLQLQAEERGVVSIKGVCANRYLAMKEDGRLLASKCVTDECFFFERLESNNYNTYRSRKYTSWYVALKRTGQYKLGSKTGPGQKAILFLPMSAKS
Focal adhesion kinase 1 (Homo sapiens), sequence (Q05397 whole entry, looked up): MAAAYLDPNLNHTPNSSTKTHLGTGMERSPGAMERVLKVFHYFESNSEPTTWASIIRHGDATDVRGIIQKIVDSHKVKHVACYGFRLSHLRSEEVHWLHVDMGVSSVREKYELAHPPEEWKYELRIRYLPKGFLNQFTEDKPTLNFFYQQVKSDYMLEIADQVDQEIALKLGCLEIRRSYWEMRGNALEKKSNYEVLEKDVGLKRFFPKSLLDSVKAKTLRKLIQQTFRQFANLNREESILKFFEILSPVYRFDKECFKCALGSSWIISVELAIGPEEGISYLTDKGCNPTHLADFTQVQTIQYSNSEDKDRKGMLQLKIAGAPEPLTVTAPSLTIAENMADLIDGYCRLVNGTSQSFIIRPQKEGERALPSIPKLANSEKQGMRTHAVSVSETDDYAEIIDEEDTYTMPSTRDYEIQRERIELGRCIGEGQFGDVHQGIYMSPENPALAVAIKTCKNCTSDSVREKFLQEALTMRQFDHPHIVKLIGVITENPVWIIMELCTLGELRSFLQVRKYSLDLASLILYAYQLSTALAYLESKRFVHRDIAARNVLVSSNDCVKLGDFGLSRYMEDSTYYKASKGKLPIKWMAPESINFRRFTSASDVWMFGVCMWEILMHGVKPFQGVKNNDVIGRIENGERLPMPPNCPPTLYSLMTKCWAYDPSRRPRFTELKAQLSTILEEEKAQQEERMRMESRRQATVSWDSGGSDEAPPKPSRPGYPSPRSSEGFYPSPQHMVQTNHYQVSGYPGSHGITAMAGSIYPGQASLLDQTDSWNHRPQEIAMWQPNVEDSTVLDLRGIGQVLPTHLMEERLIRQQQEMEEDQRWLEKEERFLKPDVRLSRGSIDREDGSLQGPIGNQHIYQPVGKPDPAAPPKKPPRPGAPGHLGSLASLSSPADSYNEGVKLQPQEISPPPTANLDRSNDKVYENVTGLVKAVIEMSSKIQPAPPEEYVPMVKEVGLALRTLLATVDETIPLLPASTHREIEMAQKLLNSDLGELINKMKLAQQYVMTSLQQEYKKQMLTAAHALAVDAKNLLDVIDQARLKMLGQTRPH
Streptavidin (Streptomyces avidinii), sequence (P22629 whole entry, looked up): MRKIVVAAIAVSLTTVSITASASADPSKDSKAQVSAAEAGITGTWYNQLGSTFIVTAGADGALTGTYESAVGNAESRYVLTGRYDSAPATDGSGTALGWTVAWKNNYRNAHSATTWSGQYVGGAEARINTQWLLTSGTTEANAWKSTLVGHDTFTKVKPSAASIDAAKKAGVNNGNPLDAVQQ
Torsin-1A (Homo sapiens), sequence (O14656 whole entry, looked up): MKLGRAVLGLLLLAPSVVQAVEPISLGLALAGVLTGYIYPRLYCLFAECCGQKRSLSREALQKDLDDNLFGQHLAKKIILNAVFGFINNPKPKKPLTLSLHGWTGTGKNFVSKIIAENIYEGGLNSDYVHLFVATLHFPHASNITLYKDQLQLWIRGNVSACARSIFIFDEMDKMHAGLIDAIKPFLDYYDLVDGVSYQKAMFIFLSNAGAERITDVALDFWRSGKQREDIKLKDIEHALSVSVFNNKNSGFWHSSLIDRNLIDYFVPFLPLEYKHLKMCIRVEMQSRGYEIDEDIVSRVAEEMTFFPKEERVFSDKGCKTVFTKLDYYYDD
Follistatin (Homo sapiens), sequence (P19883 whole entry, looked up): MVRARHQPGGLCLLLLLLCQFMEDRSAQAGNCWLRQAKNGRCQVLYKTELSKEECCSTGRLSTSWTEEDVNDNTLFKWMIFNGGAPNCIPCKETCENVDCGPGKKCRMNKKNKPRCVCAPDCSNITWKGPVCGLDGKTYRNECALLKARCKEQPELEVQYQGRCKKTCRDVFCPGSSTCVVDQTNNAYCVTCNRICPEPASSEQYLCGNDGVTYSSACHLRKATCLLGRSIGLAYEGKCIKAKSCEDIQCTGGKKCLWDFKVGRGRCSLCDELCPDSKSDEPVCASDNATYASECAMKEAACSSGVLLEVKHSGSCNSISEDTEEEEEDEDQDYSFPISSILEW
Luciferin 4-monooxygenase (Photinus pyralis), sequence (P08659 whole entry, looked up): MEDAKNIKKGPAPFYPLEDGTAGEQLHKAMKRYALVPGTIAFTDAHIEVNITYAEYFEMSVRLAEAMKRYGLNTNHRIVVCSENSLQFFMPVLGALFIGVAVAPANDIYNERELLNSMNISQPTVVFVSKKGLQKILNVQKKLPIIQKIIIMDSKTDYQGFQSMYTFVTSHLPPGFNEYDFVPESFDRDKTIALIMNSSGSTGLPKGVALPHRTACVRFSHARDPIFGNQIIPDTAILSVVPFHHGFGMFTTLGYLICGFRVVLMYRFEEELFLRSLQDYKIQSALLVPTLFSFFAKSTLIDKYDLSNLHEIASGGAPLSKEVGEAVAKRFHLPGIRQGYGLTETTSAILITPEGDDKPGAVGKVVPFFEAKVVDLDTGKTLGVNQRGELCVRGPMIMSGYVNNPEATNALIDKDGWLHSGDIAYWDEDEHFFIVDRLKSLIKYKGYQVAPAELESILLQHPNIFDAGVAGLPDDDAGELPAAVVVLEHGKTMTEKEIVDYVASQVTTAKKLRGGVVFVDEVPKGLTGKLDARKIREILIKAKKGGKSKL

Compound	composite z-score [1]	composite z-score [2]	composite z-score [3]	composite z-score [4]	composite z-score [5]	composite z-score [6]	z-score [7]	composite z-score [8]	composite z-score [9]	z-score [10]	composite z-score [11]	z-score [12]	z-score [13]	z-score [14]	z-score [15]	composite z-score [16]	composite z-score [17]	composite z-score [18]	composite z-score [19]	composite z-score [20]
CCCNC(=O)[C@@H]1c2ccccc2C(=O)N(Cc2ccccc2Cl)[C@H]1c1ccc(CO)cc1	2.58	1.19	0.497	0.691	1.36	1.3	3.16	1.1	1.09	-1.54 (inactive)	0.4	-1.44 (inactive)	0.378 (inactive)	-0.412 (inactive)	-0.366 (inactive)	0.802	0.264	0.174	0.461	1.9
COc1ccc(O[C@H]2C=C[C@@H](c3ccccc3)O[C@@H]2COC(=O)CCC(C)=NOCC[C@@H]2C=C[C@H](OC(C)=O)[C@@H](COC(C)=O)O2)cc1	0.545	-0.129	0.151	0.351	0.612	0.168	0.213	0.342	0.193	1.03 (inactive)	-0.0096	-1.06 (inactive)	0.57 (inactive)	0.918 (inactive)	0.378 (inactive)	0.0903	-0.0736	1.56	0.43	0.661
CCOC(=O)C1=CCC(c2cc3ccccc3[nH]2)NC1 (stereo not given)	0.693	1.13	1.22	-0.288	1.12	-0.356	0.642	-0.439	1.06	-3.19 (inactive)	0.109	-2.83 (inactive)	0.756 (inactive)	0.369 (inactive)	0.464 (inactive)	0.338	0.029	0.661	0.449	-0.402
O=C1[C@H]2[C@H]3[C@H](O)[C@H](O)CC(=NOCc4ccccc4)[C@H]3CC[C@H]2C(=O)N1C[C@@H]1CCCO1	0.216	0.586	-0.0074	0.953	0.393	1.12	-0.877	0.249	0.352	0.949 (inactive)	0.171	-0.34 (inactive)	0.282 (inactive)	-0.298 (inactive)	-0.471 (inactive)	0.295	-0.0963	0.95	0.119	0.135
CCN1C(=O)[C@H]2[C@H]3[C@H](O)[C@H](O)CC(=NOC[C@@H](C)[C@H](OCc4ccccc4)C(C)C)[C@@H]3CC[C@H]2C1=O	0.0486	0.472	-0.0745	0.58	-0.0316	-0.109	-0.925	0.192	0.564	0.646 (inactive)	0.0339	-0.994 (inactive)	0.683 (inactive)	0.513 (inactive)	0.435 (inactive)	0.251	-0.0458	0.221	1.05	0.119
CN(C)CCCNC(=O)[C@@H]1c2ccccc2C(=O)N(Cc2ccccc2)[C@H]1c1ccc(CO)cc1	0.514	-0.958	-0.193	-0.355	-0.242	-0.158	1.85	-0.201	-0.0107	-0.784 (inactive)	-0.142	0.143 (inactive)	0.596 (inactive)	-0.295 (inactive)	-0.877 (inactive)	-0.844	-0.128	-0.146	-0.725	-0.336
O=C(NN=C1C[C@@H](O)[C@@H](O)[C@@H]2[C@@H]3C(=O)N(c4cccc(Oc5ccccc5)c4)C(=O)[C@@H]3CC[C@H]12)OCc1ccccc1	1.22	0.116	-0.294	0.906	0.165	0.237	-1.25	0.168	0.557	1.26 (inactive)	-0.132	-1.24 (inactive)	1.3 (inactive)	-0.0199 (inactive)	0.0693 (inactive)	1.68	-0.128	0.0142	-0.104	-0.689
COCCOC(=O)N1C(=O)[C@@]2(c3cc(C#CCNC(N)=O)ccc31)[C@H](c1ccc(O)cc1)N1[C@H](c3ccccc3)[C@H](c3ccccc3)OC(=O)[C@H]1[C@@H]2C(=O)N1CCCCCCC1	0.127	0.857	0.14	0.606	1.3	1.5	-1.18	1.05	0.566	0.629 (inactive)	0.272	-0.446 (inactive)	-0.945 (inactive)	-1.57 (inactive)	0.357 (inactive)	0.445	-0.186	0.4	0.527	1.65
COC(=O)C1=CCC(c2cccc(Cl)c2)O1 (stereo not given)	0.192	0.24	-0.126	0.346	-0.399	-0.473	-0.816	-0.319	-0.455	1.74 (inactive)	-0.241	-4.35 (inactive)	-1.52 (inactive)	0.388 (inactive)	-0.551 (inactive)	-0.0713	0.0742	0.0026	-0.58	-0.534
COCCCNC(=O)[C@@]1(C)c2ccccc2C(=O)N(Cc2ccc(OC(F)(F)F)cc2)[C@H]1c1ccc(CO)cc1	-0.95	-1.52	-0.253	-1.75	-0.0328	-0.553	0.332	-1.02	-1.18	-0.159 (inactive)	-0.0685	-1.27 (inactive)	-0.27 (inactive)	0.585 (inactive)	-0.0912 (inactive)	-0.773	0.185	0.13	-0.17	-0.32
